Bioassay records: PubChem, National Center for Advancing Translational Sciences (NCATS)
Rows were chosen to be rich in hits. Some 9.2% of all compounds tested hit in one or more screens of this group.
Rab9 promoter act: qHTS Assay for Rab9 Promoter Activators; Huh7 Rab9 promoter-luciferase reporter, luminescence, 24 h; Potency, µM (top dose mostly 9.22 µM), without a hit: top-dose activation, negative = inhibition, most hits filed as activators; 320,000 compounds, 2.8% hits; further: % of control where 0% means no effect; nearly all actives have a fitted effect of over 60% in size
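Quantitative HTS format; Huh7 Rab9-luciferase reporter cells (1500/well) receive compound 2 h post-plating, incubate 24 h at 37 °C, then get luciferase reagent for 10 min before luminescence reading.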
NPC1 prom act: qHTS Assay for NPC1 Promoter Activators; Huh7 NPC1 promoter luciferase reporter, 24 h; Potency, µM (highest dose often 9.22 µM), inactives show top-dose activation, actives largely listed as activators; 320,000 compounds, 2.4% hits; AID 485313, 2010; further: % of control where 0% means no effect; nearly all actives have a fitted effect of over 60% in size
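Quantitative HTS used a cell-based reporter: Huh7 cells stably bearing the NPC1 promoter upstream of luciferase were treated with compounds for 24 h, and promoter activation was read as luminescence.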
SMN2 splice enh: qHTS Assay for Enhancers of SMN2 Splice Variant Expression; HEK293 SMN2-luciferase splicing reporter, luminescence, 30-36 h; Potency, µM (titrated, usually from 46.1 µM), for inactives: at the highest dose activity change, positive = activation, hits mostly activators; 210,000 compounds, 2.8% hits; further: % of control where 0% means no effect; nearly all actives have a fitted effect of over 55% in size
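HEK293 cells carry an SMN2 […]–luciferase reporter in which exon 7 inclusion puts luciferase in frame. Cells were plated 10-12 h before compound addition, then incubated 30-36 h at 37C. ONE-Glo luminescence was read; sodium butyrate at 4.5 mM final served as control.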
ELG1 genotox: qHTS screen for small molecules that induce genotoxicity in human embryonic kidney (HEK293T) cells expressing luciferase-tagged ELG1. HEK293T ELG1-luciferase reporter, luminescence, 16 h. 330,000 compounds, 1.3% hits. AID 504466, 2011. Potency, µM (doses to about 46 µM), for inactives: at the highest dose activity change, positive = activation, most hits filed as activators; further: % of control where 0% means no effect; nearly all actives have a fitted effect of over 60% in size
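After overnight (16 hr) compound treatment at 37 °C, ELG1-luciferase HEK293T cells were lysed with ONE-Glo; luminescence quantified 30 min later at room temperature.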
FLuc modulator: qHTS profiling assay for firefly luciferase inhibitor/activator using purifed enzyme and Km concentrations of substrates (counterscreen for miR-21 project); purified FLuc, Km substrates, luminescence inhibition; 360,000 compounds, 6.9% hits; Potency, µM (top dose mostly 57.5 µM), without a hit: top-dose activity change, negative = inhibition, actives largely listed as inhibitors;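 further: plate controls were vehicle for no effect and reference inhibitor for full effect; nearly all actives have a fitted effect of over 55% in size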
Target sequence (P08659 whole entry, looked up): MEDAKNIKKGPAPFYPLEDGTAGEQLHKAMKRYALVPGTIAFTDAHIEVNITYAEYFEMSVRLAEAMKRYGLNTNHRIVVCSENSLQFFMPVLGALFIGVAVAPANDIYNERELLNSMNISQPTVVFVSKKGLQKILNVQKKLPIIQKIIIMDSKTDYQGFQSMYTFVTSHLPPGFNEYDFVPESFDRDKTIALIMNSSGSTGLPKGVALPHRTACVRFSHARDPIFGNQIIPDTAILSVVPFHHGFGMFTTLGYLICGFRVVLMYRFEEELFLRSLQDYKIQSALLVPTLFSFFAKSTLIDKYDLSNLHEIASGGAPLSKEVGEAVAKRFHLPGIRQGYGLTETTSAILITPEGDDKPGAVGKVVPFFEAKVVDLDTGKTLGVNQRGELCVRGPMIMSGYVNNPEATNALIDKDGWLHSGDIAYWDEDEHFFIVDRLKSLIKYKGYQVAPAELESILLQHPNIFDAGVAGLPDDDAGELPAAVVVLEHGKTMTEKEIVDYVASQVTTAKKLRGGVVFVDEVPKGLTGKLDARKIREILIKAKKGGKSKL
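Biochemical qHTS of compounds, final roughly 60 µM downward over six points, against 10 nM purified firefly luciferase using Km concentrations of substrates (10 uM D-luciferin, 10 uM ATP) in Tris acetate pH 7.5 buffer; luminescence output.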
ELG1 repair inh: qHTS screen for small molecules that inhibit ELG1-dependent DNA repair in human embryonic kidney (HEK293T) cells expressing luciferase-tagged ELG1; HEK293T ELG1-luciferase reporter, luminescence, 16 h; DNA damage induced by 5-fluorouridine; Potency, µM (series often up to 46.1 µM), inactives show at the top dose activity change, negative = inhibition, most hits filed as inhibitors; 330,000 compounds, 2.3% hits; AID 504467, 2011; further: on the % scale 0 is the no-effect control and ±100 the full control effect; nearly all actives have a fitted effect of over 55% in size
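Luminescence from the luciferase reporter, measured 30 min after ONE-Glo reagent at room temperature, was the read-out. Beforehand, 2,000 cells per well were exposed for 16 hr at 37 °C to 5-fluorouridine together with compound or vehicle.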
* = called active by the depositor; ? = inconclusive; · = no result given; [ ] = remark or other dose. The call rests on the fitted dose curve; in most records, active means well fitted curve in the direction sought with a large enough effect; inconclusive means small, poorly fitted or top-dose-only effect, or another doubt; inactive means no such curve, though single readings can be large; an effect the other way counts as inactive or inconclusive. Potency means the concentration at half of the fitted maximal effect.

SMILES	Rab9 promoter act	NPC1 prom act	SMN2 splice enh	ELG1 genotox	FLuc modulator	ELG1 repair inh
Cc1ccsc1/C=N/Nc1ncc(Cl)cc1Cl	?	2.82µM*	?	?	2.69µM*	?
Cc1ccc(Cn2c(=O)n(Cc3ccco3)c(=O)c3sc4ccccc4c32)cc1	·	·	7.5%	·	-1.5%	·
C[N+]1(C)CCC(=C(c2ccccc2)c2ccccc2)CC1	-0.8%	-2.3%	-13.6%[20.6 µM]	-7.8%	0.0%	2.6%
COc1ccc(OCC(=O)Nc2ccc(N3CCOCC3)c(Cl)c2)cc1	0.3%	1.1%	20.7%	-11.2%	-17.4%	?
Cc1ccc(-c2cn3nc(N4CCCC(C(=O)NCc5ccc(F)cc5)C4)sc3n2)cc1 (stereo not drawn)	·	·	·	·	8.49µM*	·
Cc1ccc2c(CN(C)Cc3cccc(F)c3)cc(=O)oc2c1	20.7%[1.84 µM]	?	·	?	10.7µM*	?
O=c1cc(-c2ccc3c(c2)OCO3)oc2ccccc12	3.55µM*	3.16µM*	12.6µM*	9.2µM*	?	?
CCOc1ccc(-n2c(=O)c3c(C)c(C)sc3n(CC(=O)c3ccccc3)c2=O)cc1	·	·	-0.2%	·	-0.4%	·
Nc1nc2ccccc2cc1-c1cccs1	?	4.47µM*	·	?	10.7µM*	?
CS(=O)(=O)N1CCC2(CCN(c3ccccc3)CC2)CC1	·	·	-20.0%	·	·	·
O=[N+]([O-])c1cccc(-n2nncc2-c2ccccc2)c1	6.8%	-0.9%	·	1.8%	-0.5%	-0.5%
COc1ccc2nc3ccccc3nc2c1	2.82µM*	3.98µM*	11.2µM*	11.2%	16.9µM*	?
Cc1cc(O)cc2c1C(=O)/C(=C/c1ccco1)O2	-2.4%[1.84 µM]	?	·	21.8%	12µM*	?
Cn1c(=O)c(-c2cccs2)nc2cnc(Oc3ccccc3)nc21	·	·	-14.8%	·	·	·
COc1ccc(-c2cc(C(=O)NCCCN3CCCC3=O)c3ccccc3n2)cc1	-4.2%	-2.2%	·	-6.0%	12µM*	?
O=C1c2ccccc2C(=O)C1c1ccc2ccccc2n1	1µM*	?	1µM*	0.13µM*	0.169µM*	?
COc1cccc(Oc2nc(C)nc3c2oc2ccccc23)c1	·	·	·	·	-18.9%	·
COc1cccc(N2CCN(c3ncc4c(n3)CCN(Cc3ccc(Br)cc3)C4)CC2)c1	·	·	·	·	5.0%	·
Cc1ccc(C(=O)CC(=O)c2cc(Cl)ccc2O)cc1	19.3%	18.7%	26.0%	14.6µM*	16.9µM*	?
COc1cc(C(=O)OCC(=O)N2CCCCC2C)cc(NC(=O)c2cccs2)c1OC (stereo not drawn)	-6.1%	-0.3%	-18.0%	-7.7%	-2.4%	18.3µM*
COc1cccc(Cn2cccc(NC(=O)NCc3ccccc3)c2=O)c1	0.3%	-0.2%	·	0.0%	21.3µM*	5.2%
COc1ccc(-n2c(SCC(=O)Nc3ccc(NC(C)=O)cc3)nc3c([nH]c4ccccc43)c2=O)cc1OC	6.0%	8.6%	·	13.1%	-5.7%	-9.8%
CC(=O)N1CCc2c(sc3c2c(=O)n(CCc2ccccc2)c(=O)n3Cc2cccc(C)c2)C1	·	·	-1.5%	·	5.6%	·
Clc1ccc(CSc2ncn[nH]2)cc1	4.2%	-2.4%	-6.8%	-1.5%	-14.0%	7.1%
COc1ccc(-c2nc3ccccc3nc2-c2ccccc2)cc1	-21.0%	-5.0%	·	-5.5%	5.2%	-18.6%
SMILES	Rab9 promoter act	NPC1 prom act	SMN2 splice enh	ELG1 genotox	FLuc modulator	ELG1 repair inh
COc1ccc(NC(=S)Nc2ccc(S(=O)(=O)N3CCOCC3)cc2)c(OC)c1	3.8%	0.5%	1.8%	0.6%	2.5%	23.1µM*
O=C(CN1C(=O)c2ccccc2S1(=O)=O)c1ccc(OC(F)F)cc1	-21.4%	-18.1%	·	-12.4%	12µM*	11.6µM*
Cn1c(SCC(=O)c2ccccc2)nnc1-c1ccco1	?	26.1%	14.3%	?	21.3µM*	?
CCc1ccccc1NC(=O)Nc1ccc2c(c1)OCO2	26.5%	23.6%	-0.4%	?	1.4%	?
Cc1ccc2cc(CN(Cc3ccco3)S(=O)(=O)c3c(C)ccc4nsnc34)c(=O)[nH]c2c1	-2.0%	0.8%	35.5µM*	-14.2%	-12.8%	?
CC(C)C(=O)Nc1cccc(NC(=S)NC(=O)c2ccc3c(c2)OCO3)c1	-1.8%	1.0%	·	4.2%	6.3%	-3.2%
Cc1ccc(CSc2nc3ccncc3n2CC(=O)Nc2cc(C)cc(C)c2)cc1	?	28.4%	?	?	1.51µM*	?
Cc1ccc2nc(-c3ccsc3)c(Nc3ccccc3C)n2c1	·	·	20.5%	·	4.4%	·
Cn1c(SCC(=O)c2ccccc2)nnc1-c1cccc(N)c1	?	25.4%	16.6%	?	23.9µM*	?
COc1ccc(CNC(=O)Nc2ccc(C)cc2C)cc1	-2.3%	5.2%	12.9%	2.8%	-3.3%	?
CCCCOc1ccc(-c2nnc(N)s2)cc1	?	28.0%	20.1%	?	7.57µM*	?
Cn1ncc(Br)c1C(=O)Nc1c(F)c(F)cc(F)c1F	-5.1%	-6.2%	25.1µM*	16.7%	0.1%	?
O=C(Nc1ccccc1)Nc1ccc(-n2ccc(C(F)(F)F)n2)cc1	1.78µM*	2.82µM*	·	?	4.26µM*	?
O=C(OCc1cnc(Cl)s1)c1cccc(Cl)c1	7.5%	-2.4%	·	-0.8%	-1.4%	0.0%
Cc1nc2cc(NCc3cc([N+](=O)[O-])ccc3O)ccc2n1Cc1ccccc1	?	4.8%	2.8%	0.4%	?	-3.7%
COc1ccc(/C=C/C(=O)Nc2cc(S(=O)(=O)N3CCOCC3)ccc2N2CCCC2)cc1OC	-1.1%	-3.1%	25.0%	10.7%	-0.6%	20.3%
CCOc1cccc2cc(C(=O)N3CCOCC3)c(=O)oc12	-2.0%	-4.0%	·	2.7%	5.5%	10.9%
COc1ccc(/C=C/c2c(-c3ccc(OC)cc3)oc3ccccc23)cc1	-0.2%	5.6%	·	-0.8%	-11.1%	14.6%
COc1cccc(N2CCN(C(C)C(=O)NC34CC5CC(CC(C5)C3)C4)CC2)c1 (stereo not drawn)	-5.6%	-4.1%	·	-7.5%	-0.6%	-4.0%
COc1cccc(/C=C/c2ccc3cccc(O)c3n2)c1OC	?	3.55µM*	·	18.3µM*	2.69µM*	?
O=C(Nc1ccc(-c2csc(Nc3ccccc3)n2)cc1)c1ccccc1	-0.1%	-4.5%	·	10.0%	13.5µM*	-22.9%
